PubChem BioAssay (EPA / NIEHS)
Inconclusive results are not listed. The source made the active and inactive calls. Rule for the calls, unless noted: active = hit-call score of the fitted dose curve at least 0.9, where 1 is the maximum; inactive = score below 0.9.

What was measured:
[1] = ACEA_ER_80hr: ACEA Biosciences xCELLigence Real-Time Cell Analysis on Estrogen Receptor Agonism for Proliferation (AID 2282667; active = hit-call score of the fitted dose curve at least 0.9, where 1 is the maximum); conditions: T47D proliferation, impedance (xCELLigence), 80 h
In short: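 Cell-growth kinetics were measured by impedance in T47D cells treated continuously with compound (top 100 uM final, 1:4 steps, 8 points). Activity at 80 h was scored as signal gain over the DMSO baseline.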

[2] = ATG_CRE_CIS: Attagene CIS-FACTORIAL HepG2 Assay for human cAMP Responsive Element (CRE) binding protein 3 (AID 2282926); conditions: HepG2 CRE cis-reporter, Attagene multiplexed mRNA; actives raise or lower the signal
In short: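 We dosed HepG2 cells bearing multiple cis-promoter reporter units for 24 h and measured reporter mRNA by RT-PCR with capillary electrophoresis detection. Bidirectional concentration-response fitting used DMSO as negative control.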

[3] = target: CCAAT/enhancer-binding protein beta (Homo sapiens) (UniProt P17676); test: ATG_C_EBP_CIS: Attagene CIS-FACTORIAL HepG2 Assay for human CCAAT/Enhancer Binding Protein (C/EBP) beta (AID 2282927); conditions: HepG2 Attagene cis-factorial transcription factor reporter; actives raise or lower the signal
In short: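 Chemical-treated HepG2 cells (24 h) bearing cis-regulated reporter constructs were processed for total RNA, then reverse transcription, PCR amplification, fluorescent primer extension and fragment analysis; gain- and loss-of-signal were fitted against DMSO.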

[4] = ATG_CMV_CIS: Attagene CIS-FACTORIAL HepG2 Assay for human CMV (Internal Marker) (AID 2282928); conditions: HepG2 CMV promoter reporter, transcription factor profiling; actives raise or lower the signal;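 note: endpoint acts as a background internal control marker rather than a target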
In short: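 Cell system: HepG2, transiently transfected multiple reporter units under cis promoters. Exposure: 24 h. Detection: RT-PCR, FAM labeling, HpaI digestion, capillary electrophoresis. Analysis: bidirectional, DMSO baseline.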

[5] = ATG_DR4_LXR_CIS: Attagene CIS-FACTORIAL HepG2 Assay for human Liver X Receptor (LXR), DR4 submotif (AID 2282929); conditions: HepG2 Attagene DR4 cis-reporter, mRNA transcription; actives raise or lower the signal
In short: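 Measures endogenous transcription factor activity via a DR4-driven reporter transcript in human HepG2 cells. Compounds incubated 24 h; mRNA quantified by RT-PCR and capillary electrophoresis, analysed as gain or loss of signal versus DMSO.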

[6] = target: Aryl hydrocarbon receptor (Homo sapiens) (UniProt P35869); test: ATG_Ahr_CIS: Attagene CIS-FACTORIAL HepG2 Assay for human Aryl Hydrocarbon Receptor (Ahr) (AID 2282930); conditions: HepG2 AhR cis-factorial reporter transcription; actives raise or lower the signal
In short: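 Following 24 h of chemical dosing, transfected HepG2 liver cells with cis-driven reporter units were lysed for RNA; reporter mRNA was quantified via RT-PCR and capillary electrophoresis, and responses fitted bidirectionally from DMSO.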

[7] = ATG_AP_1_CIS: Attagene CIS-FACTORIAL HepG2 Assay for human Activator Protein 1 (AP-1) (AID 2282931); conditions: HepG2 Attagene cis-factorial AP-1 reporter mRNA; actives raise or lower the signal
In short: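 Bidirectional concentration-response fitting against DMSO controls. Underlying signal: reporter mRNA from cis-promoter constructs in transiently transfected HepG2, measured after 24 h by RT-PCR and capillary electrophoresis.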

[8] = ATG_AP_2_CIS: Attagene CIS-FACTORIAL HepG2 Assay for human Activator Protein 2 (AP-2) (AID 2282932); conditions: HepG2 AP-2 cis-reporter, Attagene transcription factor profiling; actives raise or lower the signal
In short: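 HepG2 cells were transiently transfected with multiple cis-promoter reporter transcription units and dosed for 24 h. Reporter mRNA was measured by RT-PCR with capillary electrophoresis fluorescence; bidirectional fits relative to DMSO baseline.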

[9] = ATG_BRE_CIS: Attagene CIS-FACTORIAL HepG2 Assay for human Bone Morphogenetic Protein (BMP) Response Element (BRE) (AID 2282933); conditions: HepG2 BMP response element reporter, Attagene transcription factor profiling; actives raise or lower the signal
In short: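 Transient MRTU transfection of human HepG2 liver cells; 24 h compound treatment; total RNA isolated, reverse-transcribed, PCR-amplified, 6-FAM labelled, HpaI-cut, capillary electrophoresis. DMSO = negative control/baseline, bidirectional fit.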

[10] = target: Retinoic acid receptor alpha (Homo sapiens) (UniProt P10276); test: ATG_DR5_RAR_CIS: Attagene CIS-FACTORIAL HepG2 Assay for human Retinoic Acid Receptor Alpha (RARE), DR5 submotif (AID 2282934); conditions: HepG2 Attagene cis-factorial RARE DR5 reporter, mRNA; actives raise or lower the signal
In short: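 Transfected HepG2 reporter cells are exposed to chemicals for 24 h. Then RNA is extracted and the DR5 element reporter transcript is measured by RT-PCR and capillary electrophoresis, with bidirectional curve fitting relative to DMSO.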

[11] = target: Transcription factor E2F1 (Homo sapiens) (UniProt Q01094); test: ATG_E2F_CIS: Attagene CIS-FACTORIAL HepG2 Assay for human E2F Transcription Factor 1 (AID 2282935); conditions: HepG2 Attagene cis-reporter, E2F reporter RNA transcripts; actives raise or lower the signal
In short: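 HepG2 cells transiently transfected with multiplexed cis-element reporter units, dosed for 24 h. Reporter mRNA measured by RT-PCR, 6-FAM primer-extension labeling, HpaI digestion and capillary electrophoresis; bidirectional fit versus DMSO baseline.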

[12] = ATG_E_Box_CIS: Attagene CIS-FACTORIAL HepG2 Assay for human Enhancer Box (E-box) (AID 2282936); conditions: HepG2 E-box cis-reporter transcription, actives raise or lower the signal
In short: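 HepG2 cells transiently transfected with multiplexed cis-element reporter units sensing endogenous transcription factor activity; 24 h compound exposure. Reporter mRNA measured by RT-PCR, 6-FAM primer extension, HpaI digestion and capillary electrophoresis; bidirectional fit versus DMSO.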

[13] = ATG_M_61_CIS: Attagene CIS-FACTORIAL HepG2 Assay for M61 Transcription Factor (Internal Marker) (AID 2282937); conditions: HepG2 Attagene CIS-FACTORIAL M61 internal marker reporter; actives raise or lower the signal
In short: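 Fluorescence from labelled cDNA fragments, separated by capillary electrophoresis, quantifies reporter induction. HepG2 cells bearing transiently transfected cis-promoter MRTUs were incubated with test chemical for 24 h; DMSO defined baseline for gain/loss fitting.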

[14] = ATG_EGR_CIS: Attagene CIS-FACTORIAL HepG2 Assay for human Early Growth Response 1 (EGR1) (AID 2282938); conditions: HepG2 Attagene CIS-FACTORIAL EGR reporter mRNA; actives raise or lower the signal
In short: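 Cell-based multiplex transcription assay: HepG2 carrying transfected cis-element reporter units, 24 h chemical treatment. Fluorescence from capillary electrophoresis of RT-PCR products gives mRNA levels; fitting is bidirectional relative to DMSO.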

[15] = ATG_M_19_CIS: Attagene CIS-FACTORIAL HepG2 Assay for M19 Transcription Factor (Internal Marker) (AID 2282939); conditions: HepG2 Attagene CIS-FACTORIAL M19 internal marker reporter; actives raise or lower the signal
In short: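 Transfect HepG2 with MRTU reporter library → dose chemical, 24 h → isolate total RNA, reverse-transcribe with oligo(dT) → PCR, 6-FAM label, HpaI cut (2 h, 37 C) → capillary electrophoresis. Bidirectional fit vs DMSO.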

[16] = ATG_ERE_CIS: Attagene CIS-FACTORIAL HepG2 Assay for Estrogen Response Element (ERE) (AID 2282940); conditions: HepG2 ERE cis-reporter, Attagene RNA transcript; actives raise or lower the signal
In short: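 Transient MRTU transfection of human HepG2; cis-element promoters; 24 h dosing; total RNA → RT (oligo dT) → PCR → 6-FAM primer extension → HpaI digest → CE fluorescence. Bidirectional fit, DMSO baseline.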

[17] = ATG_Ets_CIS: Attagene CIS-FACTORIAL HepG2 Assay for human Erythroblast Transformation Specific (ETS) (AID 2282941); conditions: HepG2 ETS cis-reporter transcription, actives raise or lower the signal
In short: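 After transient cis-reporter transfection, HepG2 cells receive test chemical for 24 h. Reporter mRNA levels, measured by RT-PCR and capillary electrophoresis fluorescence, are analysed bidirectionally relative to the DMSO baseline.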

[18] = target: Hepatocyte nuclear factor 3-beta (Homo sapiens) (UniProt Q9Y261); test: ATG_FoxA2_CIS: Attagene CIS-FACTORIAL HepG2 Assay for human Forkhead box A2 (FOXA2) (AID 2282942); conditions: HepG2 cis-reporter transcription factor activity, 24 h; actives raise or lower the signal
In short: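 In transiently transfected human HepG2 cells, promoter-driven reporter mRNA levels after 24 h chemical exposure are determined via RT-PCR with capillary electrophoresis. DMSO serves as baseline for bidirectional fitting.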

[19] = ATG_FoxO_CIS: Attagene CIS-FACTORIAL HepG2 Assay for human Forkhead box O (FoxO) (AID 2282943); conditions: HepG2 Attagene cis-reporter, FoxO element, mRNA; actives raise or lower the signal
In short: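 24 h chemical exposure, HepG2 with transient cis-MRTU transfection. RNA extraction, oligo(dT) RT, reporter-specific PCR, primer-extension labelling, HpaI digestion, CE fragment analysis; bidirectional fit, DMSO baseline.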

[20] = ATG_GATA_CIS: Attagene CIS-FACTORIAL HepG2 Assay for human GATA Binding Protein (AID 2282944); conditions: HepG2 GATA cis-element reporter, Attagene multiplex mRNA; actives raise or lower the signal
In short: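 Transient MRTU transfection, HepG2, 24 h compound exposure. Total RNA → oligo(dT) RT → PCR → 6-FAM primer extension → HpaI cut → CE. Bidirectional fit vs DMSO.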

Chain of CCAAT/enhancer-binding protein beta (Homo sapiens) (P17676 whole entry, looked up, the tested form may be a part): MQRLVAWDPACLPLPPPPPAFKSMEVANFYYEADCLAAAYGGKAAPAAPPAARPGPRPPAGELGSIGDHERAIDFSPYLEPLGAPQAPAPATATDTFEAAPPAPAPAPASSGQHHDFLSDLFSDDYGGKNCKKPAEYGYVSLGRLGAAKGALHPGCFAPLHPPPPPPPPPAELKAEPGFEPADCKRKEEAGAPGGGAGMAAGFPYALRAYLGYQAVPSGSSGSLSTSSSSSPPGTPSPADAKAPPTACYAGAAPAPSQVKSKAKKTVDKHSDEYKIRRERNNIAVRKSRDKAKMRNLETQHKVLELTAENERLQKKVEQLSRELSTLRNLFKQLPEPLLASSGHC
Chain of Aryl hydrocarbon receptor (Homo sapiens) (P35869 whole entry, looked up): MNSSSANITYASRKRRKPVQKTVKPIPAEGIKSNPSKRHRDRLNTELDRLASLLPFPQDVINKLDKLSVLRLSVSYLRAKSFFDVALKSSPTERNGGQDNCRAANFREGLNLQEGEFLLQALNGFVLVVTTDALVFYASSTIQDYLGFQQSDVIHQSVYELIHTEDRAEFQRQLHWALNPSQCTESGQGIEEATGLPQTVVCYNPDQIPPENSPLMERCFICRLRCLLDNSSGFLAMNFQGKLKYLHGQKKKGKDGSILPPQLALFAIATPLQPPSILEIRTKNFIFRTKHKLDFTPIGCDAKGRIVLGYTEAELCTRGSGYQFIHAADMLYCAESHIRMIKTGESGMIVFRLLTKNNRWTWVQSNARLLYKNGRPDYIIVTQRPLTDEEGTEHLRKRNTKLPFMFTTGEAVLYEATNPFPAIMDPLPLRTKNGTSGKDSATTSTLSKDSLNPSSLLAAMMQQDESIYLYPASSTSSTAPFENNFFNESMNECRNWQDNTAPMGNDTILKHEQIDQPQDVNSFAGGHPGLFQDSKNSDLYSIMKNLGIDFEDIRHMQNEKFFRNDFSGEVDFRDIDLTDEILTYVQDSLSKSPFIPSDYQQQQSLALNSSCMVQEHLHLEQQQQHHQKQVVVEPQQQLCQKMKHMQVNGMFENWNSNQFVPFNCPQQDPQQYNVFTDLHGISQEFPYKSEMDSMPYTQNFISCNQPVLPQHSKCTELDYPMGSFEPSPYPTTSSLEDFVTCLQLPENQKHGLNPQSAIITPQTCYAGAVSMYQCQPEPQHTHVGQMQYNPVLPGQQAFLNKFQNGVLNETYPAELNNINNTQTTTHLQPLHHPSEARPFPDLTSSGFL
Chain of Retinoic acid receptor alpha (Homo sapiens) (P10276 whole entry, looked up): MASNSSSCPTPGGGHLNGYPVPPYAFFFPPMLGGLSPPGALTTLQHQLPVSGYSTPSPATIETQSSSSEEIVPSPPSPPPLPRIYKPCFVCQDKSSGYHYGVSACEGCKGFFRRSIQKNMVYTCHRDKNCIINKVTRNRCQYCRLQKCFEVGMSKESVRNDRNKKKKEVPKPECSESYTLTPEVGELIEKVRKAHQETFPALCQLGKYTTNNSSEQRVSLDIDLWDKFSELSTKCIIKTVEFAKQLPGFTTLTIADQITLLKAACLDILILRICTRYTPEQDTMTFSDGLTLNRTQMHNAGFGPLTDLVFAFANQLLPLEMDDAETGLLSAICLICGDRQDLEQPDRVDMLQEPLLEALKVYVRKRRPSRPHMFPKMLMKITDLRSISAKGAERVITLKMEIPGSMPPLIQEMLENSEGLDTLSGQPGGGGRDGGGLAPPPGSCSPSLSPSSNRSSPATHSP
Chain of Hepatocyte nuclear factor 3-beta (Homo sapiens) (Q9Y261 whole entry, looked up): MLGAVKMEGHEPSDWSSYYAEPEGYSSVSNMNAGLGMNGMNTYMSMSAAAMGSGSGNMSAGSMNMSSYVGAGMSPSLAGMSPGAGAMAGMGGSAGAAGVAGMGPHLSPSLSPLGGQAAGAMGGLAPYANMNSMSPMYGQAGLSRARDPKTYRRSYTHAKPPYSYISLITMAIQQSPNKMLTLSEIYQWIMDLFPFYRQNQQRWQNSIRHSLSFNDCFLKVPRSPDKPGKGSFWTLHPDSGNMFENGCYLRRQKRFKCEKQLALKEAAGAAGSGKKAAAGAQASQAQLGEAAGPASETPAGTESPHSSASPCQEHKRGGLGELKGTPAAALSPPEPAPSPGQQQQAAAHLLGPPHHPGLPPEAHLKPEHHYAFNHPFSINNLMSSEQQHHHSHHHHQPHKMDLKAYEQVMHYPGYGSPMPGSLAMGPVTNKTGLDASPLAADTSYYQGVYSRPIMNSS
Chain of Transcription factor E2F1 (Homo sapiens) (Q01094 whole entry, looked up): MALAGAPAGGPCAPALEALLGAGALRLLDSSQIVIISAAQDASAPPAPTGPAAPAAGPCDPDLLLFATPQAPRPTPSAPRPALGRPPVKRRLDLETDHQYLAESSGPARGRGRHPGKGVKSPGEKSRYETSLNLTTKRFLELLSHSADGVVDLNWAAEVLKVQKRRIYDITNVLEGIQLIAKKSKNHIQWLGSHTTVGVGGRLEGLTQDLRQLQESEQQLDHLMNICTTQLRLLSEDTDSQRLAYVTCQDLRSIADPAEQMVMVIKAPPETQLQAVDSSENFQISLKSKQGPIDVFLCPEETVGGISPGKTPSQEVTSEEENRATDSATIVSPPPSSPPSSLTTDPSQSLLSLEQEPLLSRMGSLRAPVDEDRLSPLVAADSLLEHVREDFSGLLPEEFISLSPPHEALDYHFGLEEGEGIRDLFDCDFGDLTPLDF

CCCCCCCCCCCC(=O)OCC
outcome [1]: inactive
outcome [2]: inactive
outcome [3]: inactive
outcome [4]: inactive
outcome [5]: inactive
outcome [6]: inactive
outcome [7]: inactive
outcome [8]: inactive
outcome [9]: inactive
outcome [10]: inactive
outcome [11]: inactive
outcome [12]: inactive
outcome [13]: inactive
outcome [14]: inactive
outcome [15]: inactive
outcome [16]: inactive
outcome [17]: inactive
outcome [18]: inactive
outcome [19]: inactive
outcome [20]: inactive

O=C(C=Cc1ccccc1)OCCc1ccccc1
outcome [1]: inactive
outcome [2]: inactive
outcome [3]: inactive
outcome [4]: inactive
AC50 [5]: 24.8 µM (active)
outcome [6]: inactive
outcome [7]: inactive
outcome [8]: inactive
outcome [9]: inactive
outcome [10]: inactive
outcome [11]: inactive
outcome [12]: inactive
outcome [13]: inactive
outcome [14]: inactive
outcome [15]: inactive
AC50 [16]: 32.7 µM (active)
outcome [17]: inactive
outcome [18]: inactive
outcome [19]: inactive
outcome [20]: inactive

CC(C)[N+](C)(CCOC(=O)C1c2ccccc2Oc2ccccc21)C(C)C
outcome [1]: inactive
outcome [2]: inactive
outcome [3]: inactive
outcome [4]: inactive
outcome [5]: inactive
outcome [6]: inactive
outcome [7]: inactive
outcome [8]: inactive
outcome [9]: inactive
outcome [10]: inactive
outcome [11]: inactive
outcome [12]: inactive
outcome [13]: inactive
outcome [14]: inactive
outcome [15]: inactive
outcome [16]: inactive
outcome [17]: inactive
outcome [18]: inactive
outcome [19]: inactive
outcome [20]: inactive

CCCCCCCCCCCCc1ccc(O)cc1
AC50 [1]: 0.35 µM (active)
outcome [2]: inactive
outcome [3]: inactive
outcome [4]: inactive
outcome [5]: inactive
outcome [6]: inactive
outcome [7]: inactive
outcome [8]: inactive
outcome [9]: inactive
outcome [10]: inactive
outcome [11]: inactive
outcome [12]: inactive
outcome [13]: inactive
outcome [14]: inactive
outcome [15]: inactive
AC50 [16]: 0.146 µM (active)
outcome [17]: inactive
outcome [18]: inactive
outcome [19]: inactive
outcome [20]: inactive

NNS(=O)(=O)c1ccc(Oc2ccc(S(=O)(=O)NN)cc2)cc1
outcome [1]: inactive
outcome [2]: inactive
outcome [3]: inactive
outcome [4]: inactive
outcome [5]: inactive
AC50 [6]: 62.3 µM (active)
outcome [7]: inactive
outcome [8]: inactive
outcome [9]: inactive
outcome [10]: inactive
outcome [11]: inactive
outcome [12]: inactive
outcome [13]: inactive
outcome [14]: inactive
outcome [15]: inactive
outcome [16]: inactive
outcome [17]: inactive
outcome [18]: inactive
outcome [20]: inactive

Oc1c(Cl)cc(Cl)c(Cl)c1Cl
AC50 [1]: 10.5 µM (active)
outcome [2]: inactive
outcome [3]: inactive
outcome [4]: inactive
outcome [5]: inactive
outcome [6]: inactive
outcome [7]: inactive
outcome [8]: inactive
AC50 [9]: 100 µM (active)
outcome [10]: inactive
outcome [11]: inactive
outcome [12]: inactive
outcome [13]: inactive
AC50 [14]: 100 µM (active)
outcome [15]: inactive
outcome [16]: inactive
outcome [17]: inactive
outcome [18]: inactive
outcome [19]: inactive
outcome [20]: inactive

CC(=O)c1ccc(S(=O)(=O)NC(=O)NC2CCCCC2)cc1
outcome [1]: inactive
outcome [2]: inactive
outcome [3]: inactive
outcome [4]: inactive
outcome [5]: inactive
AC50 [6]: 100 µM (active)
outcome [7]: inactive
outcome [8]: inactive
outcome [9]: inactive
outcome [10]: inactive
outcome [11]: inactive
outcome [12]: inactive
outcome [13]: inactive
outcome [14]: inactive
outcome [15]: inactive
outcome [16]: inactive
outcome [17]: inactive
outcome [18]: inactive
outcome [19]: inactive
outcome [20]: inactive
